The values that follow come from PubChem BioAssay (NCI).

Compounds without any hit were thinned out: in the full panel of roughly 79,000, 15% have a hit. Values without a mark were called inactive. Active and inactive are the calls of the source. Cut-off read from the data, not from the text of the source: active = growth inhibition above about 70%; inactive = the rest.

Assay [1] can be described thus: NCI Yeast Anticancer Drug Screen. Data for the rad50 strain (AID 155).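 Note: 0% = growth of vehicle-only cultures of the same strain.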 Particulars: S. cerevisiae rad50 strain growth inhibition, stronger effect = higher value. The essentials: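 A DNA repair-deficient yeast mutant serves as the test organism; compound-induced growth inhibition is calculated against vehicle-treated cells.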
Assay [2] in a line: NCI Yeast Anticancer Drug Screen. Data for the mec2-1 strain (AID 157). Particulars: S. cerevisiae mec2-1 strain, stronger effect = higher value. In outline: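 Cells of the genetically defined mec2-1 yeast strain are incubated with test compound. Inhibition of growth is calculated against vehicle-treated controls.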
Assay [3] can be described thus: NCI Yeast Anticancer Drug Screen. Data for the sgs1 mgt1 strain (AID 161).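 Note: 0% = growth of cultures given vehicle only.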 Conditions: S. cerevisiae sgs1 mgt1 strain, stronger effect = higher value. In outline:
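Inhibition of yeast growth, normalised to vehicle-treated controls, is reported for a strain bearing genetic alterations in DNA damage repair.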

A short description of assay [4]: NCI Yeast Anticancer Drug Screen. Data for the cln2 rad14 strain (AID 165).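 Note: 0% = growth equal to vehicle treated cultures.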 Particulars: S. cerevisiae cln2 rad14 strain, stronger effect = higher value. The essentials: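 The screen exposed genetically defined yeast (cln2 rad14) to test compounds and scored growth inhibition relative to vehicle-treated controls.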
Assay [5] in a line: NCI Yeast Anticancer Drug Screen. Data for the bub3 strain (AID 167). Particulars: S. cerevisiae bub3 mutant strain, stronger effect = higher value. In outline: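 Inhibition values come from growth of compound-treated mutant yeast normalised to vehicle-treated controls.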
Assay [6] is described as follows: NCI Yeast Anticancer Drug Screen. Data for the mlh1 rad18 strain (AID 175). Particulars: S. cerevisiae mlh1 rad18 strain growth inhibition, stronger effect = higher value. In outline:
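Compound-treated yeast growth, normalised to vehicle controls. Strain bears defined DNA repair mutations.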

Where [7] appears, read: at 5.0 µM (retest, dose inferred, filed as 0.5).
[8] abbreviates: at 50.0 µM (retest, dose inferred, filed as 5.0).

For the molecule `CCOC(=O)c1ccc([N+](=O)[O-])o1`, the growth inhibition was 5% in assay [1] (setting [7]); 24% in assay [1] (setting [8]); 94.4% (active) in assay [1] (at 50.0 µM); 4% in assay [2] (setting [7]); 11% in assay [2] (setting [8]); 53.1% in assay [2] (at 50.0 µM). The growth inhibition in assay [3] (setting [7]) was 3%; in assay [3] (setting [8]) it was 14%; in assay [3] (at 50.0 µM), 66.1%; in assay [4] (setting [7]), -1%; in assay [4] (setting [8]), 11%; in assay [4] (at 50.0 µM), 28.3%. Further, the growth inhibition in assay [5] (setting [7]) was 7%; in assay [5] (setting [8]), 49%; in assay [5] (at 50.0 µM), 91% (active); in assay [6] (setting [7]) it was 2%; in assay [6] (setting [8]), 30%; in assay [6] (at 50.0 µM), 83.7% (active).

Take `CC/C(=N\NS(=O)(=O)c1ccc(C)cc1)c1cccc(OC)c1`: the growth inhibition was 34% in assay [1] (setting [7]); 47% in assay [1] (setting [8]); 69.6% in assay [1] (at 50.0 µM); 12% in assay [2] (setting [7]); 37% in assay [2] (setting [8]); 40.6% in assay [2] (at 50.0 µM). The growth inhibition is 50% in assay [3] (setting [7]); 90% (active) in assay [3] (setting [8]); 88.8% (active) in assay [3] (at 50.0 µM); 37% in assay [4] (setting [7]); 78% (active) in assay [4] (setting [8]); 51.2% in assay [4] (at 50.0 µM). Besides, the growth inhibition in assay [5] (setting [7]) was 43%; in assay [5] (setting [8]) it was 86% (active); in assay [5] (at 50.0 µM) it was 36.6%; in assay [6] (setting [7]), 36%; in assay [6] (setting [8]) it was 87% (active); in assay [6] (at 50.0 µM), 92.2% (active).

For `CCOC(=O)c1c(I)[nH]c(I)c1C`, the growth inhibition in assay [1] (setting [7]) is -1%; in assay [1] (setting [8]) it was 11%; in assay [1] (at 50.0 µM), 30.3%; in assay [2] (setting [7]), 0%; in assay [2] (setting [8]), 5%; in assay [2] (at 50.0 µM) it was 10.2%. Also, the growth inhibition in assay [3] (setting [7]) is -1%; in assay [3] (setting [8]) it was 14%; in assay [3] (at 50.0 µM), 22.2%; in assay [4] (setting [7]), -1%; in assay [4] (setting [8]) it was 3%; in assay [4] (at 50.0 µM), 10.6%. Besides, the growth inhibition in assay [5] (setting [7]) was 4%; in assay [5] (setting [8]) it was 3%; in assay [5] (at 50.0 µM), 38.5%; in assay [6] (setting [7]) it was 2%; in assay [6] (setting [8]), 9%; in assay [6] (at 50.0 µM), 42.3%.

As to `CCCNC(=O)OCc1ccc(NCCN(CC)CC)c2c(=O)c3ccccc3sc12`, the growth inhibition in assay [1] (setting [7]) was 10%; in assay [1] (setting [8]), 17%; in assay [1] (at 50.0 µM) it was 69%; in assay [2] (setting [7]) it was -7%; in assay [2] (setting [8]) it was -6%; in assay [2] (at 50.0 µM) it was -24%. The growth inhibition in assay [3] (setting [7]) was -4%; in assay [3] (setting [8]), 16%; in assay [3] (at 50.0 µM), -8.85%; in assay [4] (setting [7]) it was 13%; in assay [4] (setting [8]) it was 17%; in assay [4] (at 50.0 µM) it was 9.95%. In addition, the growth inhibition in assay [5] (setting [7]) was 14%; in assay [5] (setting [8]) it was 10%; in assay [5] (at 50.0 µM) it was -31.1%; in assay [6] (setting [7]), 3%; in assay [6] (setting [8]), 2%; in assay [6] (at 50.0 µM), 1.05%.

Turning to `CCCN=Cc1cnc(C#N)c(N)n1`, the growth inhibition is 4% in assay [1] (setting [7]); 4% in assay [1] (setting [8]); 19% in assay [1] (at 50.0 µM); 4% in assay [2] (setting [7]); 0% in assay [2] (setting [8]); -3.9% in assay [2] (at 50.0 µM). For the same molecule, the growth inhibition in assay [3] (setting [7]) was -1%; in assay [3] (setting [8]), 4%; in assay [3] (at 50.0 µM), 4.6%; in assay [4] (setting [7]), 1%; in assay [4] (setting [8]) it was 1%; in assay [4] (at 50.0 µM) it was 71.5% (active). Moreover, the growth inhibition in assay [5] (setting [7]) is -2%; in assay [5] (setting [8]), -1%; in assay [5] (at 50.0 µM), 17.3%; in assay [6] (setting [7]), 11%; in assay [6] (setting [8]) it was 2%; in assay [6] (at 50.0 µM), 32.5%.

For `O=C(O)C(O)C(O)C(O)C(O)c1nc2ccccc2s1` (stereo not given), the growth inhibition in assay [1] (setting [7]) was 13%; in assay [1] (setting [8]), 98% (active); in assay [1] (at 50.0 µM), 98.6% (active); in assay [2] (setting [7]), 13%; in assay [2] (setting [8]), 99% (active); in assay [2] (at 50.0 µM), 98.7% (active). Moreover, the growth inhibition is 12% in assay [3] (setting [7]); 96% (active) in assay [3] (setting [8]); 90.5% (active) in assay [3] (at 50.0 µM); 1% in assay [4] (setting [7]); 95% (active) in assay [4] (setting [8]); 73.7% (active) in assay [4] (at 50.0 µM). Also, the growth inhibition in assay [5] (setting [7]) was 8%; in assay [5] (setting [8]), 99% (active); in assay [5] (at 50.0 µM), 99% (active); in assay [6] (setting [7]), 9%; in assay [6] (setting [8]) it was 97% (active); in assay [6] (at 50.0 µM), 99% (active).

Regarding `CCN1/C(=C\c2cc[n+](CC)c3ccccc23)C=Cc2ccccc21`, the growth inhibition is -3% in assay [1] (setting [7]); 96% (active) in assay [1] (setting [8]); 42.4% in assay [1] (at 50.0 µM); 2% in assay [2] (setting [7]); 96% (active) in assay [2] (setting [8]); 51.5% in assay [2] (at 50.0 µM). Also, the growth inhibition in assay [3] (setting [7]) was -1%; in assay [3] (setting [8]), 86% (active); in assay [3] (at 50.0 µM), 32.4%; in assay [4] (setting [7]), -8%; in assay [4] (setting [8]) it was 96% (active); in assay [4] (at 50.0 µM), -31.4%. The growth inhibition in assay [5] (setting [7]) was 6%; in assay [5] (setting [8]), 97% (active); in assay [5] (at 50.0 µM), 68.8%; in assay [6] (setting [7]), 1%; in assay [6] (setting [8]), 97% (active); in assay [6] (at 50.0 µM), 53.4%.

Take `CCc1cccc(C(C)(C)C)c1NC(=S)N/C=C(\c1ccccc1)S(=O)Cc1ccccc1` (stereo not given): the growth inhibition in assay [1] (setting [7]) is 2%; in assay [1] (setting [8]), 77% (active); in assay [1] (at 50.0 µM), 68.4%; in assay [2] (setting [7]), 7%; in assay [2] (setting [8]), 70% (active); in assay [2] (at 50.0 µM) it was 46.2%. Further, the growth inhibition in assay [3] (setting [7]) was 10%; in assay [3] (setting [8]) it was 56%; in assay [3] (at 50.0 µM) it was 68.2%; in assay [4] (setting [7]), -15%; in assay [4] (setting [8]), 45%; in assay [4] (at 50.0 µM) it was 33.5%. The growth inhibition in assay [5] (setting [7]) was -23%; in assay [5] (setting [8]) it was 25%; in assay [5] (at 50.0 µM), 73.4% (active); in assay [6] (setting [7]), 14%; in assay [6] (setting [8]), 62%; in assay [6] (at 50.0 µM), 69.8%.

In the case of `CN(C)c1nc(=NCc2ccccc2)ss1`, the growth inhibition is -7% in assay [1] (setting [7]); 46% in assay [1] (setting [8]); 66.9% in assay [1] (at 50.0 µM); -5% in assay [2] (setting [7]); 38% in assay [2] (setting [8]); 54.7% in assay [2] (at 50.0 µM). In addition, the growth inhibition in assay [3] (setting [7]) was 19%; in assay [3] (setting [8]) it was 77% (active); in assay [3] (at 50.0 µM), 72.5% (active); in assay [4] (setting [7]), 8%; in assay [4] (setting [8]) it was 48%; in assay [4] (at 50.0 µM), 36.6%. Further, the growth inhibition was 0% in assay [5] (setting [7]); 76% (active) in assay [5] (setting [8]); 59% in assay [5] (at 50.0 µM); 5% in assay [6] (setting [7]); 82% (active) in assay [6] (setting [8]); 50.1% in assay [6] (at 50.0 µM).

For `Fc1ccc(CN2COc3c(cc(Cl)c4cccnc34)C2)cc1`, the growth inhibition is 9% in assay [1] (setting [7]); 97% (active) in assay [1] (setting [8]); 99.2% (active) in assay [1] (at 50.0 µM); 1% in assay [2] (setting [7]); 97% (active) in assay [2] (setting [8]); 99.6% (active) in assay [2] (at 50.0 µM). Also, the growth inhibition was 2% in assay [3] (setting [7]); 99% (active) in assay [3] (setting [8]); 99.6% (active) in assay [3] (at 50.0 µM); -8% in assay [4] (setting [7]); 98% (active) in assay [4] (setting [8]); 99.3% (active) in assay [4] (at 50.0 µM). The growth inhibition in assay [5] (setting [7]) is -5%; in assay [5] (setting [8]), 99% (active); in assay [5] (at 50.0 µM) it was 99.5% (active); in assay [6] (setting [7]), 11%; in assay [6] (setting [8]) it was 99% (active); in assay [6] (at 50.0 µM), 99.5% (active).
